Screening data (PubChem)
Shown are actives, neighbours in structure and some others; about 1.5% of the full set was active somewhere.
BRCT inh red = disrupts BRCA1 BRCT binding to phosphoprotein, red fluorophore readout | P38398 | 75,000 tested, 0.03% active | BRCT-phosphopeptide binding, red fluorescence polarization | AID 892 | Potency, µM (doses to about 76.9 µM), usual class: inhibitors
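Rhodamine-labelled pBACH1 10-mer (100 nM) bound to BRCT domain (100 nM) at pH 7.3; compounds incubated 12 min room temperature, polarization read. Free peptide defines full inhibition; unlabelled decapeptide titrated as control.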
Caspase-7 inhib = allosteric or competitive inhibitors of human caspase-7 | P55210 | recombinant caspase-7, Ac-DEVD-AFC fluorescence rate | Potency, µM (series often up to 57.5 µM), hits mostly inhibitors | 75,000 tested, 0.02% active | AID 889; active = well fitted inhibition curve with a large enough effect in the main read-out, with a control signal flat, not every such curve was filed as active; inconclusive = small, poorly fitted or top-dose-only effect, or a change in a side signal
Caspase-1 inhib = caspase-1 (human) inhibition, allosteric or competitive; P29466; Caspase-1 enzyme, Ac-WEHD-AFC fluorogenic rate; Potency, µM (top dose mostly 57.5 µM), most hits filed as inhibitors; 75,000 tested, 0.03% active; AID 900
USP2a inh = inhibitors of human ubiquitin-specific protease USP2a; O75604; Potency, µM (doses to about 38.3 µM), most hits filed as inhibitors; USP2a enzymatic assay, qHTS inhibition; AID 927; 60,000 tested, 0.1% active; also: nearly all actives have a fitted effect of over 60% in size
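20 nM USP2 core + cpd, 30 min RT; add 20 nM Ub-PLA2/20 uM NBD C6-HPC; read Ex460/Em535 at 0 h and 2.5 h. Normalized to NEM; qHTS curve fit/classification.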
15-hLO inh = blocks human 15-lipoxygenase activity. purified 15hLO-1, xylenol orange hydroperoxide absorbance. Potency, µM (series often up to 57.1 µM), most hits filed as inhibitors. AID 887. 74,000 tested, 1.4% active. P16050; also: nearly all actives have a fitted effect of over 55% in size
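Purified human 15hLO-1 (40 nM) in 25 mM Hepes pH 7.5, 0.01% Triton X-100, preincubated 15 min RT with compound, then 50 uM arachidonic acid for 6 min. Hydroperoxide read by ferrous/xylenol orange, 30 min; 573/405 nm absorbance ratio gave progress.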
BRCT PPI green = blocks human BRCA1 BRCT binding to phosphopeptide, green readout. BRCA1 BRCT-phosphopeptide binding, green fluorescence polarization. Potency, µM (series often up to 76.9 µM), most hits filed as inhibitors. 75,000 tested, 0.05% active
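Compounds were incubated for 12 min at room temperature with a complex of 100 nM fluorescein-tagged pBACH1 decapeptide and 250 nM His-tagged BRCT protein. Buffer was phosphate pH 7.3 with EDTA, DTT and Tween 20. Disruption of binding lowers the polarization signal.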
Large screens that a line does not name were inactive; ! = a repeat was not active. Unless noted, calls follow the shape of the dose curve; as a rule, active = well fitted curve in the direction sought with a large enough effect; inconclusive = small, poorly fitted or top-dose-only effect, or another doubt; inactive = no such curve, though single readings can be large; an effect the other way counts as inactive or inconclusive.

O=c1c2ccccc2c2ccccc2c(=O)n1-c1cc2c3ccccc3ccc2c2ccccc12	none (no result: USP2a inh)
O=C(O)c1ccc2c(c1C(=O)O)C(=O)OC2(c1ccc(O)cc1)c1ccc(O)cc1	none (no result: USP2a inh)
Cc1cc(C2C(C#N)=C(N)SC(N)=C2C#N)c(C)s1	none
COc1cc(C(=O)Nc2nc(-c3cccs3)cs2)cc(OC)c1OC	15-hLO inh 15.8µM
COC(=O)c1cc(NCc2c(F)cccc2Cl)ccc1N1CCOCC1	15-hLO inh 15.8µM
O=C(c1ccco1)[C@@H]1[C@@H]2C(=O)N(c3ccc(F)cc3)C(=O)[C@@H]2C2c3ccccc3C=CN21 (some centres not stated)	Caspase-7 inhib 12.6µM (no result: Caspase-1 inhib)
N/C(CSc1nc(-c2ccccc2)c(-c2ccccc2)o1)=N\O	15-hLO inh 13µM
CCOc1ccc(NS(=O)(=O)c2ccc3[nH]cc(C(=O)NC(C)CC)c(=O)c3c2)cc1 (configuration not stated)	15-hLO inh 25.1µM
COc1ccc(C(=O)Nc2nc(-c3cccs3)cs2)cc1	none
CS(=O)(=O)N1CCC(C(=O)NCCC2=CCCCC2)CC1	none
N#Cc1cc2c(nc1SCc1nc3ccccc3[nH]1)CCC2	15-hLO inh 15.8µM
O=C1OC2(c3ccc(O)cc3Oc3cc(O)ccc32)c2c1c(-c1ccccc1)c(-c1ccccc1)c(-c1ccccc1)c2-c1ccccc1	15-hLO inh 1µM (no result: USP2a inh)
CCN1C(=O)[C@H]2[C@H]3[C@H](O)[C@H](O)C/C(=N/O[C@@H]4O[C@H](COC(C)=O)[C@@H](OC(C)=O)[C@H](OC(C)=O)[C@H]4OC(C)=O)[C@@H]3CC[C@@H]2C1=O	none (no result: USP2a inh)
C#C[C@@]1(O)CC[C@@H]2[C@@H]3CCC4=CC(=O)CC[C@@H]4[C@H]3CC[C@]21C	none
CCc1ccc2[nH]c(=O)c(CN(Cc3ccccc3OC)Cc3nnnn3Cc3ccco3)cc2c1	15-hLO inh inconclusive
CCOC(=O)C1=C(C)NC(C)=C(C(=O)OCC)C1	15-hLO inh 10µM
Cn1c(Cl)nc2ccccc21	none
CC[C@@H](c1ccccc1)n1c(=O)n2n(c1=O)[C@H]1[C@H](O)[C@H]3O[C@@H]3/C(=N/OCC(C)C)[C@@H]1CC2	none (no result: USP2a inh)
O=C(NCCN1CCOCC1)NC1(C(F)(F)F)Oc2ccc(Cl)cc2O1 (configuration not stated)	15-hLO inh 3.2µM
COc1nc(N2CCCCCC2)nc(N2CCCCCC2)n1	none
CCOC(=O)N1CCC(n2c(SCC(=O)NCCC3=CCCCC3)nc3ccccc3c2=O)CC1	15-hLO inh 16µM
Fc1ccc(-n2[nH]nnc2=S)cc1N1CCCC1	15-hLO inh 25.1µM
Cc1ccc(-c2cc(-c3ccccc3Cl)[nH]n2)c(O)c1	USP2a inh inconclusive (no result: 15-hLO inh)
CC(C)=CCC/C(C)=C/CO/N=C1/C[C@@H](O)[C@@H](O)[C@@H]2[C@@H]3C(=O)N(Cc4ccc5c(c4)OCO5)C(=O)[C@H]3CC[C@@H]12	none (no result: USP2a inh)
COC(=O)c1c(C)oc2ccc(NS(=O)(=O)c3cc(OC)ccc3OC)cc12	none
O=c1c(-c2ccc(O)cc2)coc2cc(O)cc(O)c12	15-hLO inh inconclusive
NC(=O)NC(=O)[C@H]1CCCC[C@@H]1C(=O)O	none (no result: USP2a inh)
COc1cccc(Nc2ncc3ncc(=O)n(C)c3n2)c1	none
CC1CCN(c2nc(-c3ccncc3)nc3ccccc23)CC1	USP2a inh inconclusive
C=C(C)C(O)C(CC/C=C(\C)C(=O)OCC)OC (configuration not stated)	none (no result: USP2a inh)
c1ccc(OCc2nnc3sc(-c4cccs4)nn23)cc1	15-hLO inh inconclusive
COc1cc2ccc(=O)oc2c(O)c1O	Caspase-7 inhib inconclusive, 15-hLO inh 13µM! (no result: Caspase-1 inhib)
CC(=O)[C@@]1(N=Nc2ccc(S(N)(=O)=O)cc2)CCOC1=O	none (no result: USP2a inh)
CCOc1ccccc1C(=O)Nc1cc(OC)ccc1OC	none (no result: USP2a inh)
CCOc1ccc2[nH]c(=O)c(CN(Cc3ccco3)Cc3nnnn3Cc3ccccc3)cc2c1	none
CC1(C)OC(C(O)(c2cc(F)c(F)c(F)c2)c2cc(F)c(F)c(F)c2)C(C(O)(c2cc(F)c(F)c(F)c2)c2cc(F)c(F)c(F)c2)O1 (configuration not stated)	none (no result: USP2a inh)
Oc1cccc(C(=S)N2CCN(Cc3ccccc3)CC2)c1	15-hLO inh 12.6µM
Nc1cc(-c2ccccc2)ccc1O	15-hLO inh 7.9µM
CS(=O)(=O)NCCC1=CCCCC1	15-hLO inh 20µM
CN(C)c1ncc2nc(-c3cc(F)cc(F)c3)c(=O)n(Cc3cccs3)c2n1	15-hLO inh 7.9µM
COC(=O)CSc1nc2c(c(-c3ccco3)c1C#N)CCCC2	15-hLO inh 10µM
Cc1cc(NC(=O)CCCC(=O)NCc2cccs2)no1	Caspase-7 inhib inconclusive, 15-hLO inh 20µM (no result: Caspase-1 inhib)
N#Cc1c(N)nc(SCC(=O)OCc2ccccc2)c(C#N)c1-c1ccco1	Caspase-7 inhib inconclusive, Caspase-1 inhib inconclusive, 15-hLO inh 15.8µM
CC(=O)c1c(OC(=O)c2ccco2)c2ccccc2n1C	15-hLO inh 25µM
CC(=O)O[C@](C)(CCC=C(C)C)C1CC=C(C)CC1 (some centres not stated)	15-hLO inh 12.6µM
N#CC1=C(N)C(C#N)(C#N)[C@H](c2ccncc2)[C@H]2CC3(CC=C12)OCCO3	none
Cc1ccccc1-c1cc(-c2ccccc2O)n[nH]1	USP2a inh inconclusive, 15-hLO inh 15.8µM
N#Cc1c2c(c(NCc3ccco3)n3c1nc1ccccc13)CCC2	Caspase-7 inhib inconclusive, 15-hLO inh 5.01µM (no result: Caspase-1 inhib)
CN1CCc2c(cc(O)c(O)c2Cl)[C@H](c2cccc(Cl)c2)C1	15-hLO inh 16µM
O=C(N1CCOCC1)N1CCN(Cc2ccccc2)CC1	none
O=C(O)C1=CC(=C(c2ccc(O)c(C(=O)O)c2)c2ccc(O)c(C(=O)O)c2)C=CC1=O	USP2a inh 20µM!, 15-hLO inh 2.5µM, BRCT PPI green 16µM
CC(=O)n1nc(-c2ccco2)nc1SCc1ccccc1	Caspase-7 inhib inconclusive, 15-hLO inh 3.98µM (no result: USP2a inh)
COc1cc2c(cc1O)[C@@H](c1cc(O)c(O)c(OC)c1)[C@@](O)(C(=O)O)[C@@H](CO)[C@@H]2O	none (no result: USP2a inh)
COc1nc(Nc2cccc(C)c2)nc(N2CCCCC2)n1	15-hLO inh 3.98µM
N#Cc1c(N)oc(-c2ccc3c(c2)OCO3)c1-c1ccc2c(c1)OCO2	15-hLO inh 25µM
Cc1ccc(C(=O)CSc2n[nH]c(-c3ccco3)n2)cc1C	none
CCSC1=C(C#N)C(c2ccc(OC)c(OC)c2)CC(=O)N1 (configuration not stated)	none
CCN(CC)CCCCNC(=O)c1ccc(Cc2nc3ccccc3[nH]2)cc1	none (no result: USP2a inh)
